Shown are actives, neighbours in structure and some others; about 21% of the full set was active somewhere.
Pf growth 96h: P. falciparum growth inhibition at 96 hour, primary screen for plastid delayed-death inhibitors. P. falciparum luciferase reporter growth, 96 h. Potency, µM (titrated, usually from 28.7 µM), for inactives: at the top dose activity change, negative = inhibition, hits mostly inhibitors. 6.9% of 320,000 active. AID 504834; active means well fitted inhibition curve with a large enough effect; inconclusive means small, poorly fitted or top-dose-only effect, or another doubt; inactive means no such curve, though single readings can be large or run the other way; further: potency means the concentration at half of the fitted maximal effect; on the % scale 0 is the no-effect control and ±100 the full control effect
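Delayed-death screen, second-generation endpoint: infected erythrocytes, 2% hematocrit, 0.05% parasitemia final; 96 hours at 37 C, 5% CO2; luciferase detection reagent; luminescence decrease equals reduced growth.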
Cycloheximide cs: affects cycloheximide protein synthesis inhibition readout, counter-screen; cell reporter, cycloheximide protein synthesis inhibition counterscreen; max response, %; 12% of 300,000 active; AID 2314; in the data active means max response mostly above about 13%, no sharp cut-off; inactive means mostly below about 14%; further: read at 38.3 µM for the half of the compounds with a filed dose; 0% is about no effect
SARS PLP yeast: blocks SARS-CoV papain-like protease in a yeast assay | S. cerevisiae expressing SARS-CoV PLpro, growth rescue | 0.19% of 330,000 active | Potency, µM (titrated, usually from 32.9 µM), inactives show at the top dose activity, positive = growth rescue, most hits filed as activators | AID 485353; further: potency means the concentration at half of the fitted maximal effect; 0% is about no effect; nearly all actives have a fitted effect of over 55% in size
NS1 function inh: blocks influenza NS1 protein function; Potency, µM (highest dose often 46.1 µM), inactives show at the highest dose activity, positive = more growth; 0.4% of 270,000 active; AID 2326; further: potency means the concentration at half of the fitted maximal effect; actives are rising curves; nearly all actives have a fitted effect of over 50% in size
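Read-out: OD600 growth recovery of NS1-expressing budding yeast. Cells grown overnight at 30C in -URA glucose medium, washed, resuspended and diluted 1:100 in 2% galactose assay medium, pH 6.0. Same strain lacking NS1 served as positive control.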
Shiga toxin inh: inhibitors of Shiga toxin in Vero cells | Vero cells, Shiga toxin protein synthesis inhibition reporter | inhibition, % at 38.7 µM | 9.2% of 290,000 active; in the data active means inhibition mostly above about 28%, no sharp cut-off; inactive means mostly below about 43%; further: 0% is about no effect
Pf growth 48h: P. falciparum growth inhibition at 48 hours (one generation); P. falciparum luciferase growth in erythrocytes, 48 h; 5.9% of 310,000 active; Potency, µM (series often up to 28.7 µM), inactives show top-dose activity change, negative = inhibition, hits mostly inhibitors; active means well fitted inhibition curve with a large enough effect; inconclusive means small, poorly fitted or top-dose-only effect, or another doubt; inactive means no such curve, though single readings can be large or run the other way; further: potency means the concentration at half of the fitted maximal effect; on the % scale 0 is the no-effect control and ±100 the full control effect
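Compounds are pin-transferred into medium, infected erythrocytes (2% hematocrit, 0.1% parasitemia final) are added, and plates sit one parasite generation at 37 C in 5% CO2. Detection reagent is then added and luminescence measured.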
* = called active by the depositor. Unless noted, the call rests on the fitted dose curve.

CN(C(=O)COC(=O)c1ccc([N+](=O)[O-])cc1Cl)C1CCCCC1 was read as Pf growth 96h 28%, Cycloheximide cs 8, SARS PLP yeast 4%, Shiga toxin inh 27 and Pf growth 48h 14%.
`N/C(=N\OC(=O)c1ccccc1Cl)c1cccc([N+](=O)[O-])c1` gave Pf growth 96h -26%, Cycloheximide cs 37*, SARS PLP yeast -1%, NS1 function inh -42%, Shiga toxin inh 52* and Pf growth 48h 284%.
Clc1ccc(CSc2nnc(Cn3cnc4ccccc43)o2)cc1 was read as Pf growth 96h inconclusive, Cycloheximide cs -5, SARS PLP yeast -12%, NS1 function inh -42%, Shiga toxin inh -4 and Pf growth 48h -14%.
`O=C(OCC1CC(c2ccccc2)=NO1)c1ccc(Br)cc1` (stereo not given) gave Pf growth 96h 39%, Cycloheximide cs 0, SARS PLP yeast 0%, NS1 function inh -6%, Shiga toxin inh 5 and Pf growth 48h 11%.
`COc1ccc(N2CC(C(=O)N3CCN(c4ccccc4F)CC3)CC2=O)cc1` (stereo not given) gave Pf growth 96h 27%, Cycloheximide cs -3, SARS PLP yeast -1%, NS1 function inh -12%, Shiga toxin inh -3 and Pf growth 48h 9%.
`COc1ccc(C(=S)N2CCOCC2)cc1OS(=O)(=O)c1ccccc1[N+](=O)[O-]` gave Pf growth 96h inconclusive, Cycloheximide cs 28*, SARS PLP yeast -3%, NS1 function inh -11%, Shiga toxin inh 46 and Pf growth 48h 0%.
Cn1cccc1/C=N/NC(=O)c1sc2ccccc2c1Cl was read as Pf growth 96h 113%, Cycloheximide cs 40*, SARS PLP yeast -3%, NS1 function inh -51%, Shiga toxin inh 66 and Pf growth 48h 84%.
For O=c1c2ccccc2cnn1Cc1n[nH]c(=S)n1-c1ccc(Cl)cc1 the results were Pf growth 96h 7%, Cycloheximide cs 72*, SARS PLP yeast 8%, NS1 function inh 15%, Shiga toxin inh 52* and Pf growth 48h -1%.
Screening CC(C)CC(NC(=O)OC(C)(C)C)c1cn([C@@H](Cc2ccc(O)cc2)C(=O)N2CCN(C(=O)OC(C)(C)C)CC2)nn1 (stereo not given in full) returned Pf growth 96h 4.7µM*, Cycloheximide cs -2, SARS PLP yeast 1%, NS1 function inh 0%, Shiga toxin inh -9 and Pf growth 48h inconclusive.
For COc1ccc(SC[C@H](C)CN2CC[C@H](C(C)(C)C)CCC2=O)cc1 the results were Pf growth 96h inconclusive, SARS PLP yeast 4% and Pf growth 48h inconclusive.
For Cc1ccc(N=Nc2[nH]c3ccccc3c2O)cc1 the results were Pf growth 96h 34%, Cycloheximide cs 68*, SARS PLP yeast -2%, NS1 function inh -3%, Shiga toxin inh 152* and Pf growth 48h 100%.
For Cc1ccc(NC(=O)CN2CCN(S(=O)(=O)c3ccc(F)cc3)CC2)cc1C the results were Pf growth 96h inconclusive, SARS PLP yeast 2% and Pf growth 48h inconclusive.
Screening CCOc1ccc(/C=N/n2c(-c3ccccc3)n[nH]c2=S)cc1 returned Pf growth 96h 25%, Cycloheximide cs 3, SARS PLP yeast 3%, NS1 function inh 9%, Shiga toxin inh -3 and Pf growth 48h -2%.
Screening CC(CC(=O)O)(CC(=O)O)C(=O)O returned NS1 function inh -2%.
CC1=CN2C(=N)/C(=C/c3ccco3)C(=O)N=C2S1 was read as Pf growth 96h 54%, Cycloheximide cs 47*, SARS PLP yeast -23%, NS1 function inh 4%, Shiga toxin inh 72* and Pf growth 48h 33%.
For O=C(NNC(=O)C1CCN(S(=O)(=O)c2ccccc2)CC1)c1ccccc1O the results were Pf growth 96h inconclusive, Cycloheximide cs -3, SARS PLP yeast inconclusive, NS1 function inh 4%, Shiga toxin inh -5 and Pf growth 48h -5%.
COc1ccc(C(c2nnnn2C(C)(C)C)N2CCN(c3nc4ccccc4s3)CC2)cc1OC (stereo not given) was read as Pf growth 96h inconclusive, Cycloheximide cs 15, SARS PLP yeast 19%, NS1 function inh 1%, Shiga toxin inh 40 and Pf growth 48h 5.2µM*.
Screening Cc1cc(N2CCCC(C(=O)Nc3cccc(Cl)c3)C2)n2ncnc2n1 (stereo not given) returned Pf growth 96h 15µM*, Cycloheximide cs -1, SARS PLP yeast 0%, NS1 function inh -1%, Shiga toxin inh -9 and Pf growth 48h -2%.

Compound activity from PubChem.
